Assay results: PubChem BioAssay (Tox21)
Values without a mark were called inactive. Results filed as inconclusive are left out. Entries that show only a call come without a potency. The source made the active and inactive calls. Unless noted, calls follow the shape of the full dose curve.

Experiments:
[1] = Nuclear factor erythroid 2-related factor 2/antioxidant responsive element (Nrf2/ARE) small molecule agonists: qHTS cell viability counter screen in human keratinocytes (AID 1919968; active = well fitted curve in the direction sought with a large enough effect in the repeat runs; an effect the other way counts as inactive or inconclusive; also: nearly all actives have a fitted effect of over 55% in size; also: potency is read from the fitted curve at half-maximal effect)
How it was run: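 Cytotoxicity was multiplexed with the Nrf2/ARE luciferase assay in the same wells. Stably transfected HaCaT keratinocytes were treated with test compounds for 23 h at 37 C. Cell viability was then measured by CellTiter-Fluor fluorescence.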

[2] = Nuclear factor erythroid 2-related factor 2/antioxidant responsive element (Nrf2/ARE) small molecule agonists: luciferase reporter gene qHTS assay in human keratinocytes (AID 1919969); also: nearly all actives have a fitted effect of over 35% in size; also: potency is read from the fitted curve at half-maximal effect
[3] = molecular target: Gonadotropin-releasing hormone receptor (Homo sapiens) (UniProt P30968); test: Human gonadotropin-releasing hormone receptor (GnRHR) small molecule agonists, calcium flux assay in GnRHR-HEK293 cells (AID 1920063); also: nearly all actives have a fitted effect of over 35% in size
How it was run: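 Agonist activity was measured as intracellular calcium flux in HEK293 cells engineered to stably express human GnRHR. After dye loading for 1 hour at 37 C, compounds in DMSO were added and fluorescence was followed for 3 minutes.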

[4] = molecular target: KiSS-1 receptor (Homo sapiens) (UniProt Q969F8); test: Human kisspeptin (KISS1R) small molecule agonists, calcium flux assay in KISS1R-HEK293 cells (AID 1920064; active = well fitted curve in the direction sought with a large enough effect in the repeat runs; an effect the other way counts as inactive or inconclusive)
How it was run: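 Agonist activity is monitored as intracellular calcium rise in engineered HEK293 cells carrying human KISS1R. Cells are dye-loaded for 1 h at 37 C before compound addition, and fluorescence is recorded for 3 min.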

[5] = G protein-coupled receptor (GPCR) small molecule agonists, calcium flux assay: HEK293 wild type cell line counter screen (AID 1920065)
How it was run: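 Seed cells, incubate 18 h (37 C, 5% CO2); add calcium dye, 1 h at 37 C; pin-transfer compounds, ATP control or DMSO; read fluorescence 480/540 nm each second for 3 min.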

[6] = p53 small molecule agonists, cell-based qHTS assay with rat liver microsomes (AID 1963578)
How it was run: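 p53RE-bla cells, 4,000/well, pre-incubated 5 h, then given compounds plus rat liver microsomes (0.5 mg/mL final) and NADPH (0.5 mg/mL final). Incubation 16 h at 37 C; beta-lactamase reporter read by LiveBLAzer fluorescence after 2 h at room temperature.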

[7] = p53 small molecule agonists, cell-based qHTS assay with rat liver microsomes: qHTS cell viability counter screen (AID 1963580); also: nearly all actives have a fitted effect of over 45% in size
How it was run: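 Counter screen for cytotoxicity under metabolic activation: rat liver microsomes and NADPH, 0.5 mg/mL final each, added with compounds to p53RE-bla HCT-116 cells; 16 h at 37 C, then ATP luminescence read.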

[8] = p53 small molecule agonists, cell-based qHTS assay: qHTS cell viability counter screen (AID 1963581); also: nearly all actives have a fitted effect of over 45% in size; also: potency is read from the fitted curve at half-maximal effect
How it was run: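 Viability was counter-screened in parallel with the p53 agonist reporter by measuring intracellular ATP luminescence in the same HCT-116 p53RE-bla wells after 16 h compound treatment at 37 C.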

[9] = molecular target: 5-hydroxytryptamine receptor 2A (Homo sapiens) (UniProt P28223); test: 5-hydroxytryptamine receptor 2A (HTR2A) small molecule antagonists, cell-based qHTS assay (AID 1963586); also: nearly all actives have a fitted effect of over 45% in size; also: potency is read from the fitted curve at half-maximal effect
How it was run: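 CHO cells stably expressing human HTR2A were plated for 18 h at 37 C, then loaded with calcium dye for 1 h. Compounds were preincubated 5 min at room temperature before DOI (4 nM solution) was added. Kinetic fluorescence was read for 3 min.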

[10] = molecular target: 5-hydroxytryptamine receptor 2A (Homo sapiens) (UniProt P28223); test: 5-hydroxytryptamine receptor 2A (HTR2A) small molecule agonists, cell-based qHTS assay (AID 1963587); also: nearly all actives have a fitted effect of over 30% in size
How it was run: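 HTR2A-CHO cells, plated 18 h at 37 C/5% CO2, dye-loaded 1 h at 37 C; compounds in DMSO added by pin tool (agonist mode). Intracellular calcium flux read as kinetic fluorescence on FDSS over 2 min at 1 s intervals.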

[11] = molecular target: Muscarinic acetylcholine receptor M1 (Homo sapiens) (UniProt P11229); test: Cholinergic receptor muscarinic 1 (CHRM1) small molecule antagonists, cell-based qHTS assay (AID 1963588); also: nearly all actives have a fitted effect of over 40% in size
How it was run: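 Compounds were tested at 15 concentrations in three independent runs. Dye-loaded CHRM1-CHO cells were exposed 5 min at room temperature before stimulation by acetylcholine added at 50nM. Intracellular calcium was read kinetically on FDSS for 3 min.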

[12] = molecular target: Muscarinic acetylcholine receptor M1 (Homo sapiens) (UniProt P11229); test: Cholinergic receptor muscarinic 1 (CHRM1) small molecule agonists, cell-based qHTS assay (AID 1963589); also: nearly all actives have a fitted effect of over 35% in size
How it was run: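 Cells were plated and incubated 18 h at 37 C/5% CO2, loaded with calcium dye for 1 h at 37 C, then treated with compounds in DMSO. Fluorescence was recorded kinetically at 1 sec intervals.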

[13] = cAMP Responsive Elements (CRE) small molecule agonists, cell-based qHTS assay (AID 1963590)
How it was run: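 Cells carrying a CRE-driven beta-lactamase reporter (HEK 293T) are seeded, incubated overnight (18 h), and treated with test compounds for 3 h at 37 C; reporter activity is then detected with a FRET substrate after 2 h at room temperature.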

[14] = cAMP Responsive Elements (CRE) small molecule antagonists, cell-based qHTS assay (AID 1963591; active = well fitted inhibition curve with a large enough effect in the signal ratio in the repeat runs, not every such curve was filed as active; the % refers to the signal ratio)
How it was run: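 Cells (CRE-bla HEK 293T, DMEM with 10% dialyzed FBS and 25 mM HEPES) are seeded and incubated 18 h. Compounds are added with NKH477 agonist at 0.25 uM final for 3 h, then FRET substrate for 2 h.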

[15] = molecular target: Beta-2 adrenergic receptor (Homo sapiens) (UniProt P07550); test: Adrenergic beta2 receptor (ADRB2) small molecule antagonists, cell-based qHTS assay (AID 1963592); also: nearly all actives have a fitted effect of over 50% in size; also: potency is read from the fitted curve at half-maximal effect
How it was run: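 Assay format: CHO-ADRB2 cells, 18-20hr seeding at 37C/5% CO2, then compound plus 1nM isoproterenol agonist mix for 0.5hr RT. Homogeneous time-resolved fluorescence cAMP detection after 1hr, expressed as 665/615 nm ratio.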

[16] = molecular target: D(2) dopamine receptor (Homo sapiens) (UniProt P14416); test: Dopamine D2 receptor (DRD2) small molecule agonists, cell-based qHTS assay (AID 1963594); also: nearly all actives have a fitted effect of over 35% in size
How it was run: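 HEK293 cells stably expressing DRD2 were cultured 24 h at 37 C, then given Ro20-1724 (0.1 mM final) and compounds for 10 min at room temperature. NKH477 (200nM) was then added for 30 min. cAMP was read by HTRF.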

[17] = molecular target: D(2) dopamine receptor (Homo sapiens) (UniProt P14416); test: Dopamine D2 receptor (DRD2) small molecule antagonists, cell-based qHTS assay (AID 1963595; active = well fitted inhibition curve with a large enough effect in the signal ratio in the repeat runs, with a control signal flat; the % refers to the signal ratio)
How it was run: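 Antagonist mode in DRD2-HEK293 cells: after compound addition with 0.1 mM Ro20-1724, cells received quinpirole (12 nM) and NKH477 (200 nM) for 30 min at room temperature; HTRF cAMP read after 1 h detection.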

[18] = p53 small molecule agonists, cell-based qHTS assay with human liver microsomes: qHTS cell viability counter screen (AID 1963579); also: nearly all actives have a fitted effect of over 45% in size
How it was run: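 p53RE-bla cells, 4,000/well, dosed 5 hours after plating, with human liver microsomes (0.5 mg/mL final) plus NADPH (0.5 mg/mL final), 16 hours at 37 C. Viability read as CellTiter-Glo luminescence after 30 min at room temperature.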

[19] = p53 small molecule agonists, cell-based qHTS assay (AID 1963582; active = well fitted activation curve with a large enough effect in the signal ratio in the repeat runs, not every such curve was filed as active; the % refers to the signal ratio)
How it was run: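 Cells carrying a p53-responsive bla reporter are treated with test compounds for 16 h at 37 C; beta-lactamase activity is then detected with LiveBLAzer B/G FRET substrate after 2 h at room temperature.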

[20] = molecular target: Beta-2 adrenergic receptor (Homo sapiens) (UniProt P07550); test: Adrenergic beta2 receptor (ADRB2) small molecule agonists, cell-based qHTS assay (AID 1963593);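 also: CHO cells stably overexpressing human ADRB2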
How it was run: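 CHO cells stably over-expressing ADRB2 were plated overnight at 37C, then dosed with compounds plus a stimulation mix containing 100uM IBMX and 25uM Ro-20-1724 for 0.5hr at room temperature. cAMP was measured by HTRF competition, 1hr.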

Sequence of Beta-2 adrenergic receptor (Homo sapiens) (P07550 whole entry, looked up): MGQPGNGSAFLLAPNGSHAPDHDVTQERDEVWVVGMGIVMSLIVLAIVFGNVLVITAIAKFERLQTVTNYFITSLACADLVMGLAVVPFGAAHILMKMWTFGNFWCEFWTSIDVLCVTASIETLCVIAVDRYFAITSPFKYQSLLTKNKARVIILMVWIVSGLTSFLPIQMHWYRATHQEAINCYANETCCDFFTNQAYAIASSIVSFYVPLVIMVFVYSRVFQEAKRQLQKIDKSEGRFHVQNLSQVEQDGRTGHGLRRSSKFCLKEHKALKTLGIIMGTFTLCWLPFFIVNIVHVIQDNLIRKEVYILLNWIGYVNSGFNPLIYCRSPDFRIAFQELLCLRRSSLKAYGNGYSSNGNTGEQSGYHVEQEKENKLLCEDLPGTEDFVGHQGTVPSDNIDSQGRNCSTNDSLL
Sequence of 5-hydroxytryptamine receptor 2A (Homo sapiens) (P28223 whole entry, looked up): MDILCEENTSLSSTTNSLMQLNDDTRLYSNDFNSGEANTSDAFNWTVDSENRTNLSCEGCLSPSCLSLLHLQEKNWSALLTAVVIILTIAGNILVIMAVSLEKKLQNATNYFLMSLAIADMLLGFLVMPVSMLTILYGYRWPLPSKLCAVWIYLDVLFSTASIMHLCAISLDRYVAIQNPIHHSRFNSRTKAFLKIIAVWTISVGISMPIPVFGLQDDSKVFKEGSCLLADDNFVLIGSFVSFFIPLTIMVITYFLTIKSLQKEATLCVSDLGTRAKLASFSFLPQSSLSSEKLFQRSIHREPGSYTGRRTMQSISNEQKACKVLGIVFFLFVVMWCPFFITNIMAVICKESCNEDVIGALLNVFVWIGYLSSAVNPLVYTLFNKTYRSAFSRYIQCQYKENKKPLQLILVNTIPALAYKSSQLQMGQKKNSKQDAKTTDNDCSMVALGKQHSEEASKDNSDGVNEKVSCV
Sequence of D(2) dopamine receptor (Homo sapiens) (P14416 whole entry, looked up): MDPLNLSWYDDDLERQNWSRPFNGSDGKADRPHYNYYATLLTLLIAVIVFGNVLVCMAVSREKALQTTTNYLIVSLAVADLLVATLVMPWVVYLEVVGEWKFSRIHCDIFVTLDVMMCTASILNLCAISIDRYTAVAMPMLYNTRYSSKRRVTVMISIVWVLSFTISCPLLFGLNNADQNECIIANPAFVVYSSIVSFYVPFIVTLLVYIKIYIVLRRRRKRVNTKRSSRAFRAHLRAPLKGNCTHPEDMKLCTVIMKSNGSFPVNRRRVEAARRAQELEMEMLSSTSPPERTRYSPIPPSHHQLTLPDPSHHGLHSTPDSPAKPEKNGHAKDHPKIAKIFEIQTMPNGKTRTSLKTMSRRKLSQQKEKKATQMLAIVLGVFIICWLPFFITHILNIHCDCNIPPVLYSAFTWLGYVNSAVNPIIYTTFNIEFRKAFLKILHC
Sequence of Gonadotropin-releasing hormone receptor (Homo sapiens) (P30968 whole entry, looked up): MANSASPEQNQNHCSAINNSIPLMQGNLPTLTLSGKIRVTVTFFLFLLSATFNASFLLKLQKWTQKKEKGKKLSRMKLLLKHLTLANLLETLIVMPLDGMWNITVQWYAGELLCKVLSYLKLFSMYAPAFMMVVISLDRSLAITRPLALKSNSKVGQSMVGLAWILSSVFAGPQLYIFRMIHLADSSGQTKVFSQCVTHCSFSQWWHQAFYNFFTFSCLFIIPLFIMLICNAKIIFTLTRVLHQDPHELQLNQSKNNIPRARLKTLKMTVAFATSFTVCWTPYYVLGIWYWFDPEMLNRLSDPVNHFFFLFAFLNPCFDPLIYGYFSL
Sequence of Muscarinic acetylcholine receptor M1 (Homo sapiens) (P11229 whole entry, looked up): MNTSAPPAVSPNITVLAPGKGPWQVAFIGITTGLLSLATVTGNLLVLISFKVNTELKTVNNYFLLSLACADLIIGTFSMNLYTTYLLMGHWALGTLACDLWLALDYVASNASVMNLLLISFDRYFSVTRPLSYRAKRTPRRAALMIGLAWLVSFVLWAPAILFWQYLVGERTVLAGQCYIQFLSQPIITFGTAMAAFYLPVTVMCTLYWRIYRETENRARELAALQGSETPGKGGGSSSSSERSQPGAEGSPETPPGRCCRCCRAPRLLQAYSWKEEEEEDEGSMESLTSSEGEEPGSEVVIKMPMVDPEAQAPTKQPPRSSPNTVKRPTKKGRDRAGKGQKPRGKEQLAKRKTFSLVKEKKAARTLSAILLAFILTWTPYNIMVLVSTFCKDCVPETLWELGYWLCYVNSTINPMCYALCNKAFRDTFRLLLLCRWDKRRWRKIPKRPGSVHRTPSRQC
Sequence of KiSS-1 receptor (Homo sapiens) (Q969F8 whole entry, looked up): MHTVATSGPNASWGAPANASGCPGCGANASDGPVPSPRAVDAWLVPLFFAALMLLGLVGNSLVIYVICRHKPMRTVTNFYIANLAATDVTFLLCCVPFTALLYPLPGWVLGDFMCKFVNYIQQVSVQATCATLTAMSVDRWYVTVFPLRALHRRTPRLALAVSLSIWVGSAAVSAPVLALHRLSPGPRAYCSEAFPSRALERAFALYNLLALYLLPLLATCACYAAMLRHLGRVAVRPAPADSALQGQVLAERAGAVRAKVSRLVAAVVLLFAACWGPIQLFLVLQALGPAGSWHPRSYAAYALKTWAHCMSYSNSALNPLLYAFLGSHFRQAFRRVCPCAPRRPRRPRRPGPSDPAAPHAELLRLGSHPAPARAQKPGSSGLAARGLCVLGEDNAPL

Row | SMILES | Potency [1] | Potency [2] | Potency [3] | Potency [4] | Potency [5] | Potency [6] | Potency [7] | Potency [8] | Potency [9] | Potency [10] | Potency [11] | Potency [12] | Potency [13] | Potency [14] | Potency [15] | Potency [16] | Potency [17] | Potency [18] | Potency [19] | Potency [20]
1 | COc1cccc(N(C)C(=S)Oc2ccc3c(c2)CCCC3)n1 | inactive | inactive | inactive | inactive | inactive | inactive | inactive | inactive | 5.79 µM (active) | inactive | inactive | inactive | inactive | inactive | inactive | inactive | inactive | – | – | –
2 | CCN(Cc1cccnc1)C(=O)c1cccc(Cl)c1[C@]1(C)C(=O)N(Cc2ccc(OC)cc2OC)c2ccc(Cl)cc21 | inactive | inactive | inactive | inactive | inactive | inactive | inactive | – | inactive | inactive | inactive | inactive | – | – | inactive | inactive | – | – | – | –
3 | CCCCCC1Nc2cc(C(F)(F)F)c(S(N)(=O)=O)cc2S(=O)(=O)N1 (configuration not stated) | inactive | inactive | inactive | inactive | inactive | – | inactive | inactive | – | inactive | – | inactive | – | – | inactive | inactive | inactive | inactive | inactive | inactive
4 | CC(C)c1ccccc1C(C)C | inactive | inactive | inactive | inactive | inactive | – | inactive | inactive | inactive | inactive | inactive | inactive | – | inactive | inactive | inactive | inactive | inactive | inactive | inactive
5 | CCCCN | inactive | 36.3 µM (active) | inactive | inactive | inactive | – | inactive | inactive | inactive | inactive | inactive | inactive | – | inactive | inactive | inactive | inactive | inactive | inactive | –
6 | OCCCCCO | inactive | inactive | inactive | inactive | inactive | inactive | inactive | inactive | inactive | inactive | inactive | inactive | inactive | inactive | inactive | – | inactive | – | inactive | inactive
7 | CC(C)(C)CC(C)(C)c1ccc(O)c(Cc2ccc(Cl)cc2Cl)c1 | 8.41 µM (active) | inactive | inactive | inactive | inactive | inactive | – | 8.9 µM (active) | inactive | inactive | inactive | inactive | – | – | – | inactive | – | inactive | – | inactive
8 | COCCc1ccc(OCC2CO2)cc1 (configuration not stated) | inactive | inactive | inactive | inactive | inactive | inactive | inactive | inactive | inactive | – | – | inactive | inactive | inactive | inactive | – | inactive | – | – | inactive
9 | CC(C)(C)CCCCCCOC(=O)c1ccccc1C(=O)OCCCCCCC(C)(C)C | inactive | inactive | inactive | inactive | inactive | – | inactive | inactive | inactive | inactive | inactive | inactive | inactive | inactive | inactive | – | inactive | inactive | – | inactive
10 | O/N=C/C=N/O | inactive | inactive | inactive | inactive | inactive | – | inactive | inactive | inactive | inactive | inactive | inactive | inactive | inactive | inactive | – | inactive | inactive | – | inactive
11 | NC(CCC(=O)O)C(=O)O (configuration not stated) | inactive | inactive | inactive | inactive | inactive | – | inactive | inactive | inactive | inactive | inactive | inactive | inactive | inactive | inactive | inactive | inactive | inactive | – | –
12 | C/C=C/C=C/C=O | inactive | 60.7 µM (active) | inactive | inactive | inactive | – | inactive | inactive | inactive | inactive | inactive | inactive | inactive | inactive | inactive | inactive | – | inactive | – | –
13 | CCCCCCCC/C=C\CCCCCCCCO | inactive | inactive | inactive | inactive | inactive | – | inactive | inactive | inactive | inactive | inactive | inactive | inactive | inactive | 54.4 µM (active) | inactive | inactive | inactive | – | –
14 | Cc1cc(C)c(N)cc1C | inactive | inactive | inactive | inactive | inactive | – | inactive | inactive | inactive | inactive | inactive | inactive | inactive | inactive | inactive | inactive | inactive | inactive | – | –
15 | OCCC1CCCCN1 (configuration not stated) | inactive | inactive | inactive | inactive | inactive | – | inactive | inactive | inactive | inactive | inactive | inactive | inactive | inactive | inactive | inactive | inactive | inactive | – | –
16 | CCCCCCCCCCCCC1CO1 (configuration not stated) | inactive | inactive | inactive | inactive | inactive | – | inactive | inactive | inactive | inactive | inactive | inactive | inactive | inactive | inactive | inactive | inactive | inactive | – | –
